This is a sample that favours compounds with a hit; in the whole collection about 7.6% have one here.
KB-3-1 cytotox: KB-3-1 parental cell cytotoxicity. KB-3-1 viability, CellTiter-Glo ATP luminescence, 72 h. Potency, µM (highest dose often 46.1 µM), hits mostly cytotoxic. 400,000 tested, 1.4% active. AID 1347075; further: potency means the concentration at half of the fitted maximal effect; on the % scale 0 is the no-effect control and ±100 the full control effect; nearly all actives have a fitted effect of over 60% in size
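Screening of KB-3-1 cells (DMEM, 10% FBS, phenol-red free) ran from lowest to highest compound concentration; after 72 h at 37 °C viability was read luminescently and curves fitted.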
KB-V1 MDR tox: KB-V1 MDR subline cytotoxicity; KB-V1 MDR cells viability, CellTiter-Glo, 72 h; Potency, µM (series often up to 46.1 µM), usual class: cytotoxic; 400,000 tested, 3.4% active; AID 1347076; further: potency means the concentration at half of the fitted maximal effect; on the % scale 0 is the no-effect control and ±100 the full control effect; nearly all actives have a fitted effect of over 60% in size
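Cells of the MDR subline KB-V1 are plated, dosed with compound at multiple concentrations, and incubated 72 h at 37 degrees C; CellTiter-Glo is then added and luminescence read after 10 min.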
MCF10A rereplic: inducers of DNA re-replication in MCF 10A breast cells | MCF 10A DNA re-replication, Hoechst nuclear intensity, 48 h | Potency, µM (series often up to 46.1 µM), for inactives: at the top dose activity, positive = re-replication, actives largely listed as activators | 350,000 tested, 2.9% active; further: potency means the concentration at half of the fitted maximal effect; % of control where 0% means no effect; nearly all actives have a fitted effect of over 50% in size
KCNH2 WT inh: blocks the wildtype human KCNH2 potassium channel; activity change, % at 1.84 µM; 340,000 tested, 0.37% active; AID 720551; U2OS, BacMam KCNH2, thallium flux FluxOr; stronger effect = lower value; Q12809;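 active means maximum activity change below -70%; inconclusive means maximum activity change between -70% and -50%; inactive means maximum activity change above -50%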; further: on the % scale 0 is the no-effect control and ±100 the full control effect
Target sequence (Q12809 whole entry, looked up): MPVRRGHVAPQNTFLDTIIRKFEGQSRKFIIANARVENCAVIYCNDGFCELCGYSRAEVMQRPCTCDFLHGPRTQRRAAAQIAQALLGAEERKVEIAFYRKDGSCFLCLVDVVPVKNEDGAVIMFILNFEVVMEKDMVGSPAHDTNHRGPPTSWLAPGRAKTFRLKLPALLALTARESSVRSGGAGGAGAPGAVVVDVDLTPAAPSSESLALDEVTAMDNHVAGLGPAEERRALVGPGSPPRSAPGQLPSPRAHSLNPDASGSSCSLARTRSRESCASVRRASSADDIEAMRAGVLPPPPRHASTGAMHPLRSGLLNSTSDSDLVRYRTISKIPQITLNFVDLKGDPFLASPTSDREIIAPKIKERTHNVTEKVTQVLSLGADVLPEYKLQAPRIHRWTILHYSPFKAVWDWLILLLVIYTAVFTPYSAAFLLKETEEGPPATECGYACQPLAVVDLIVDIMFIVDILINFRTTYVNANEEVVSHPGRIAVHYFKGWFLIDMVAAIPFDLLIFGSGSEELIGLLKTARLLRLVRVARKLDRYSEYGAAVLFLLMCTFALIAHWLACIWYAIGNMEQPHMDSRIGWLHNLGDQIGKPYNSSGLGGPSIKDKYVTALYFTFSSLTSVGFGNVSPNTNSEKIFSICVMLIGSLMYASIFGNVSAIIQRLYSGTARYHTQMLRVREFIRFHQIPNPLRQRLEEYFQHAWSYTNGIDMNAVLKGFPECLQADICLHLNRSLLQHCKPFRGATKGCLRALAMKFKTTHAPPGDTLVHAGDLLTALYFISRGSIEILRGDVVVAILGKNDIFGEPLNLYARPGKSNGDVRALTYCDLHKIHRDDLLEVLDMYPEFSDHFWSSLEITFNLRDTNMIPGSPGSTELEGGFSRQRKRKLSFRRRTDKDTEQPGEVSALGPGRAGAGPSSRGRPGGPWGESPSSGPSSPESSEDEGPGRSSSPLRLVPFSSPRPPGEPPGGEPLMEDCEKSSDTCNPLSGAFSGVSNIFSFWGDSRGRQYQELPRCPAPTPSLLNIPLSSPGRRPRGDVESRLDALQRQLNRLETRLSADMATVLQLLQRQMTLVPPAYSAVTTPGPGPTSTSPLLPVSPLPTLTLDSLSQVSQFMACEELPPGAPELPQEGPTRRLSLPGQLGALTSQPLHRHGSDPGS
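U2OS cells were transduced with wild-type KCNH2 virus (2.03 x 10^8 / mL) for 4 h at room temperature, then cultured overnight at 37 C. Thallium flux was read with FluxOr dye. Rate constants were normalized to DMSO controls.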
KCNH2 3.1 block: blocks the human KCNH2 3.1 channel isoform. 340,000 tested, 0.95% active. U2OS KCNH2 3.1, thallium flux FluxOr; stronger effect = lower value. AID 720553. activity change, % (tested at about 1.8 µM);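 active means maximum activity change below -70%; inconclusive means maximum activity change from -70% to -50%; inactive means maximum activity change above -50%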;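 further: thallium influx rate constant from kinetic fluorescence after stimulation buffer; on the % scale 0 is the no-effect control and ±100 the full control effect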
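We transduce U2OS cells with the mutant 3.1 virus, culture them overnight, load FluxOr with Red40 quencher for 45 min, then add stimulation buffer and read kinetically for 2 min to derive a normalized rate constant.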
SW480 rereplic: inducers of DNA re-replication in SW480 colon cancer cells | SW480 DNA re-replication, Hoechst DNA content imaging, 48 h | Potency, µM (doses to about 46.1 µM), for the others: at the top dose re-replication activation, hits mostly activators | 340,000 tested, 1.8% active | AID 624297; further: potency means the concentration at half of the fitted maximal effect; % of control where 0% means no effect; nearly all actives have a fitted effect of over 55% in size
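Image-based read-out: total Hoechst fluorescence of nuclei (405 nm excitation, 500-530 nm emission), with hits raising the fraction of high-intensity nuclei. SW480 colon cells incubated 48 hr with compounds at 37 C.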
Active calls of the source: *; i = inactive; u = inconclusive; x = no result given. Unless noted, the call rests on the fitted dose curve; in most records, active means well fitted curve in the direction sought with a large enough effect; inconclusive means small, poorly fitted or top-dose-only effect, or another doubt; inactive means no such curve, though single readings can be large; an effect the other way counts as inactive or inconclusive.

SMILES | KB-3-1 cytotox | KB-V1 MDR tox | MCF10A rereplic | KCNH2 WT inh | KCNH2 3.1 block | SW480 rereplic
Cc1cccc(C)c1-n1nnnc1-c1nc2cc3ccccc3cc2[nH]c1=O | 1.03µM* | 6.51µM* | x | x | x | x
COc1ccc(/C=C/c2nc(-c3ccccc3O)n(-c3ccccc3)n2)cc1 | i | 16.4µM* | 6.8% | 4.1 | -15.9 | u
CCc1nc2c(OCc3ccc(Cl)cc3Cl)cccn2c1N(C=O)Cc1ccc(OC)cc1 | u | 18.4µM* | x | x | x | x
CCOc1ccccc1C1CC(=O)Nc2c1c(=O)n(C)c1ncnn21 (centres undefined) | i | i | x | x | x | x
Cc1cc(Nc2ccc(Cl)cc2)nc(NCc2ccccc2)n1 | u | 20.6µM* | u | 4.4 | -77.9* | u
Cc1cccc(N2CCN(C(=O)CC(NC(=O)c3ccccc3)c3ccccc3)CC2C)c1 (centres undefined) | u | 3.66µM* | 2.2% | 2.8 | -7.3 | -30.0%
COc1cc2c(cc1OC)CN(C(=O)C1CCC(=O)N(CCCN3CCOCC3)C1)CC2 (centres undefined) | i | i | 4.7% | -2.0 | 0.9 | -2.9%
Cc1ncc(COP(=O)(O)O)c(C=O)c1O | x | x | 3.3% | x | x | 2.7%
Cc1cccc(NC(=O)c2ccc([N+](=O)[O-])o2)n1 | i | u | u | 1.6 | 6.6 | 3.66µM*
COc1cccc(-c2cn3nc4c(nc3n2)CCCC4)c1 | 18.4µM* | u | u | -14.9 | 3.2 | u
CC(C)n1c(=S)[nH]c2scc(-c3cccs3)c2c1=O | i | i | 6.51µM* | -27.3 | 45.7 | -2.3%
COc1ccc(C(=O)NNc2ncnc3c2cnn3-c2cccc(Cl)c2)cc1OC | i | i | x | x | x | x
COc1cc(NC(=O)COc2ccc(F)cc2)nc(OC)n1 | i | i | u | 0.7 | 4.7 | 20.6µM*
CCC(C(=O)NCc1ccco1)N(C(=O)CNS(=O)(=O)c1ccc(C)cc1)c1ccccc1F (centres undefined) | i | i | -2.1% | 1.6 | 7.6 | -8.2%
N#Cc1cccc(NC(=O)C2SC(=Nc3ccccc3)C(C(=O)N3CCOCC3)=C2N)c1 (centres undefined) | i | i | -2.3% | 39.4 | x | -0.1%
CC(C)c1nc(N2CCN(C(=O)c3ccco3)CC2)c(C#N)c2c1COC(C)(C)C2 | u | 18.4µM* | u | 2.4 | 23.4 | 24.1%
Cc1ccc(CSc2nnc(CS(=O)Cc3ccc(Cl)cc3Cl)n2C)cc1 (centres undefined) | i | u | -3.2% | 6.0 | -25.5 | -1.5%
OCCCNc1ncnc2c1ncn2[C@H]1CN(Cc2cccs2)C[C@@H](CO)O1 | i | i | x | x | x | x
O=C(NCc1ccccc1)c1ccc(CN2CCOCC2)cc1 | i | i | 12.5% | -15.7 | 2.3 | 1.7%
O=C(Cn1c(=O)n(-c2cccc(Cl)c2)c(=O)c2sc3ccccc3c21)N1CCCC1 | i | i | x | x | x | x
CCOC(=O)c1ccc(NC(=O)CN2C(=O)NC3(CCCCCCC3)C2=O)cc1 | 7.31µM* | i | u | -2.1 | -16.7 | u
CCOC(=O)c1cc(S(=O)(=O)N2CCN(c3ccccc3)CC2)[nH]n1 | i | i | x | x | x | x
CCCCNc1c(-c2ccc(-c3ccc(C(C)=O)cc3)c(OC)c2)nc2cnccn12 | i | i | 20.6µM* | 2.1 | -16.5 | 23.1µM*
Cc1cc(Oc2ccccc2)nc(NCc2ccccc2)n1 | 16.4µM* | 20.6µM* | 19.0% | -8.0 | -3.0 | u
COc1ccccc1NS(=O)(=O)c1ccc(-c2cnc(C3CC3)o2)cc1 | 1.03µM* | u | u | 1.4 | -5.1 | 0.0%
